Assay [1] has as its system Epidermal growth factor receptor (Homo sapiens), P00533 [T790M]. Conditions: at 1 µM.
The subject of assay [2] is Epidermal growth factor receptor (Homo sapiens), P00533 [L858R,T790M]. The settings on record: at 0.1 µM.
For assay [3] the test system is unchanged. The settings on record: at 1 µM.
Assay [4] deals with Ephrin type-A receptor 2 (Homo sapiens) (UniProt P29317). Conditions: at 0.1 µM.
Assay [5] shares this target. The settings on record: at 1 µM.
Assay [6] has as its target T1, Ephrin type-A receptor 3 (Homo sapiens) (UniProt P29320).
T1 sequence (whole entry): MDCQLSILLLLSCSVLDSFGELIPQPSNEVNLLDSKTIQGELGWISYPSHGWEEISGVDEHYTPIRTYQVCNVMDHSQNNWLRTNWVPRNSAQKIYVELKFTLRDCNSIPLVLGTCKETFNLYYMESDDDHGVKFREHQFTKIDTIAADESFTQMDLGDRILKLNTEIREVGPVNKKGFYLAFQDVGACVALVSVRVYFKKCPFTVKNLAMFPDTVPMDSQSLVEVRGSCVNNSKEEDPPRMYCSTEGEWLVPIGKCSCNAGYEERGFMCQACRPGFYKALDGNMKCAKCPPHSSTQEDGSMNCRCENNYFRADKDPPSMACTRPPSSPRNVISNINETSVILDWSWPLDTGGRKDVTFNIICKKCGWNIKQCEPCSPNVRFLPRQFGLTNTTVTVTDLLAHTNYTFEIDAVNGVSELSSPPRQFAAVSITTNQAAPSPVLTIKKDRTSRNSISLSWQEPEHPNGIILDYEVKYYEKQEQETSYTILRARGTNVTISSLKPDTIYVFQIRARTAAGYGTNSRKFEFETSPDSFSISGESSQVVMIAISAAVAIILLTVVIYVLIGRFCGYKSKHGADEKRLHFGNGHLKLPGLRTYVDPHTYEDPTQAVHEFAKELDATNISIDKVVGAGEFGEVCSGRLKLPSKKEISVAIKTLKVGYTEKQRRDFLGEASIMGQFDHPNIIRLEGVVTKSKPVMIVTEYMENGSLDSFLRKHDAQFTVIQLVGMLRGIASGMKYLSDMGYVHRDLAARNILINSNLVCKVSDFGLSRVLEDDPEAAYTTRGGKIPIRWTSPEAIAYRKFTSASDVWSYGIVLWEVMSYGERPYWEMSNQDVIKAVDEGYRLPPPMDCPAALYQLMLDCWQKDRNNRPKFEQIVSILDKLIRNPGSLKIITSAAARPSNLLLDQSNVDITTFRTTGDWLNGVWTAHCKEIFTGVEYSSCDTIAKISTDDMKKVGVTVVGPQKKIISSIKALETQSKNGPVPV
The settings on record: at 0.1 µM.

Assay [7] deals with T1, Ephrin type-A receptor 3 (Homo sapiens). Conditions: at 1 µM.
The target of assay [8] is Ephrin type-A receptor 4 (Homo sapiens) (UniProt P54764). The settings on record: at 0.1 µM.
Chain of Ephrin type-A receptor 4 (Homo sapiens) (P54764 whole entry): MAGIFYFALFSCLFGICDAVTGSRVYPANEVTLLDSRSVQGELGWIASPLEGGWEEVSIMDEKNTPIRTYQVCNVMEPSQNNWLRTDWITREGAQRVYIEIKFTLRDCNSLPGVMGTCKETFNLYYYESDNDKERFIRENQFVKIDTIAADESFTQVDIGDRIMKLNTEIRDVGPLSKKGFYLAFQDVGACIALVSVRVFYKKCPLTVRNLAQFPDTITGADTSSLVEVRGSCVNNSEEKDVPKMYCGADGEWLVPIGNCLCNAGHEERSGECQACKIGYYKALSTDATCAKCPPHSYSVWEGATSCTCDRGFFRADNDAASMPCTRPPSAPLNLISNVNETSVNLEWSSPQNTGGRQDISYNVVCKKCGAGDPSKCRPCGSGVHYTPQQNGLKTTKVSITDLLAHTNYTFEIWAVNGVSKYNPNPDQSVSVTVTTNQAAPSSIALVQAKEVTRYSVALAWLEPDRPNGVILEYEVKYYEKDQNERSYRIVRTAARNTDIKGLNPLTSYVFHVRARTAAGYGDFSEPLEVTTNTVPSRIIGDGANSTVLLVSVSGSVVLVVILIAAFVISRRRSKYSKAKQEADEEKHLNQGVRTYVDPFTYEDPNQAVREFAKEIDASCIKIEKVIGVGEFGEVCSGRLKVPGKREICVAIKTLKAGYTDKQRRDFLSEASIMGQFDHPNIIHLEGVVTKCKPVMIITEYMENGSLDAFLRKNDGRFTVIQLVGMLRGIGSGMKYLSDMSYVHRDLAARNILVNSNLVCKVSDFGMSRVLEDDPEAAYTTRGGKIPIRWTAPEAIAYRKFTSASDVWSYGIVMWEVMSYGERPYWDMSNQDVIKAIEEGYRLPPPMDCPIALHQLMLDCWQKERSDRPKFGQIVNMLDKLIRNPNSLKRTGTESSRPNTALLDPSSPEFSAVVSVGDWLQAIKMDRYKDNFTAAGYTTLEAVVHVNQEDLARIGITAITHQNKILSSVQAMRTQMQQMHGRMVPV
The target is the same in assay [9]. Conditions: at 1 µM.
Assay [10] deals with T2, Ephrin type-B receptor 2 (Homo sapiens) (UniProt P29323).
T2 sequence (whole entry): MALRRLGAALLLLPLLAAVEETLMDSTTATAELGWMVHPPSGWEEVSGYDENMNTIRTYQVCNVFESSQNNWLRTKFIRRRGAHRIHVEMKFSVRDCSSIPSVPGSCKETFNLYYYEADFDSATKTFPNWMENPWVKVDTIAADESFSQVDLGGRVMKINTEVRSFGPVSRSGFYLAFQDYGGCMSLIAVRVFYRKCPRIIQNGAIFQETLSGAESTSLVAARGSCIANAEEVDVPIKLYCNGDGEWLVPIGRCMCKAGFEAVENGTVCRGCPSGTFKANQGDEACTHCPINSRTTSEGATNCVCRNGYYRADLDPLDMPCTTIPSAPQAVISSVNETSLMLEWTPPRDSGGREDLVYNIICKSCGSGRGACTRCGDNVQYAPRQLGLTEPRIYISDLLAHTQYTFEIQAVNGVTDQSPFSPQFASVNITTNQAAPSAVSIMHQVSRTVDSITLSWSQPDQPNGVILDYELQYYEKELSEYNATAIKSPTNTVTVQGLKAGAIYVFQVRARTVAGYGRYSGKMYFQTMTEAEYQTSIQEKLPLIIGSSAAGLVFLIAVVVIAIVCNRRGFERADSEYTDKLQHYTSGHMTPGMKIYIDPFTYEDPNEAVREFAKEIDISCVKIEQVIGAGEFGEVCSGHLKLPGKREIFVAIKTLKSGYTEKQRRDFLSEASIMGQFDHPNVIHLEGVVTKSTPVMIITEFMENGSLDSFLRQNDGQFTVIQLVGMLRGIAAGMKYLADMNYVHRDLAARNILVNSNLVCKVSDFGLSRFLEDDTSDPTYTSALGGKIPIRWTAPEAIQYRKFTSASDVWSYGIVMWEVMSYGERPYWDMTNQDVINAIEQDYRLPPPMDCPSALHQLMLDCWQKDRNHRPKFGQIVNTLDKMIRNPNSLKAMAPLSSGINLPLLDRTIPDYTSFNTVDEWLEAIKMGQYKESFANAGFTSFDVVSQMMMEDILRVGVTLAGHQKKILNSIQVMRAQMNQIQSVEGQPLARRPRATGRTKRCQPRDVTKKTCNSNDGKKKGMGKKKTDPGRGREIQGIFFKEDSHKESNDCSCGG
The settings on record: at 0.1 µM.

Assay [11] has as its target T2, Ephrin type-B receptor 2 (Homo sapiens). The settings on record: at 1 µM.
The target in assay [12] is T3, Ephrin type-B receptor 3 (Homo sapiens) (UniProt P54753).
T3 sequence (whole entry): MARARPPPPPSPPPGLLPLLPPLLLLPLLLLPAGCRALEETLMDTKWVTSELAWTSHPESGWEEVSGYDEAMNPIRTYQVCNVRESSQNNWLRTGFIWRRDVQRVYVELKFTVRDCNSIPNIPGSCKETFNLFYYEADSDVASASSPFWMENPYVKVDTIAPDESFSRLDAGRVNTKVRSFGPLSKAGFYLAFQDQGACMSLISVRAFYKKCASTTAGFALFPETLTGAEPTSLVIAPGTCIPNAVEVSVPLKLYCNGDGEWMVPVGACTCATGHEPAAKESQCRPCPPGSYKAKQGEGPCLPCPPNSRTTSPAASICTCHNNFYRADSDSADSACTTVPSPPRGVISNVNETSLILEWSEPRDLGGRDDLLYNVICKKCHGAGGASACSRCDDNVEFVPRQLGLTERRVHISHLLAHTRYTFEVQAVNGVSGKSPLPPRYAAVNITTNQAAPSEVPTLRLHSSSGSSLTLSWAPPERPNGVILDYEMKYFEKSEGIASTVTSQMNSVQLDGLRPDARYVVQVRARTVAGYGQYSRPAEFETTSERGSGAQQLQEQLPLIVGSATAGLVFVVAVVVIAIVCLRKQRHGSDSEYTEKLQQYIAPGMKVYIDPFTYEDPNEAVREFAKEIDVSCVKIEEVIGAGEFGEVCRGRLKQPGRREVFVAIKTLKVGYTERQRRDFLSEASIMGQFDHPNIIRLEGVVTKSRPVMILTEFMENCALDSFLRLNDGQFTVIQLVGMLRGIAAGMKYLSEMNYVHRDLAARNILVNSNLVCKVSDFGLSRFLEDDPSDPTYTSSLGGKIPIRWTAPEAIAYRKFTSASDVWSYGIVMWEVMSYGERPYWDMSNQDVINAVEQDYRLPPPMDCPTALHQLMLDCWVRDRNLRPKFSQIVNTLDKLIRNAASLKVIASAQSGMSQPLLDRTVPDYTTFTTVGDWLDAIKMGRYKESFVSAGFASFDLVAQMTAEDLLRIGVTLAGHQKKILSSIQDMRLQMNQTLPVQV
Conditions: at 0.1 µM.

For assay [13], the target named is T3, Ephrin type-B receptor 3 (Homo sapiens). The settings on record: at 1 µM.
The target of assay [14] is T4, Ephrin type-B receptor 4 (Homo sapiens) (UniProt P54760).
T4 sequence (whole entry): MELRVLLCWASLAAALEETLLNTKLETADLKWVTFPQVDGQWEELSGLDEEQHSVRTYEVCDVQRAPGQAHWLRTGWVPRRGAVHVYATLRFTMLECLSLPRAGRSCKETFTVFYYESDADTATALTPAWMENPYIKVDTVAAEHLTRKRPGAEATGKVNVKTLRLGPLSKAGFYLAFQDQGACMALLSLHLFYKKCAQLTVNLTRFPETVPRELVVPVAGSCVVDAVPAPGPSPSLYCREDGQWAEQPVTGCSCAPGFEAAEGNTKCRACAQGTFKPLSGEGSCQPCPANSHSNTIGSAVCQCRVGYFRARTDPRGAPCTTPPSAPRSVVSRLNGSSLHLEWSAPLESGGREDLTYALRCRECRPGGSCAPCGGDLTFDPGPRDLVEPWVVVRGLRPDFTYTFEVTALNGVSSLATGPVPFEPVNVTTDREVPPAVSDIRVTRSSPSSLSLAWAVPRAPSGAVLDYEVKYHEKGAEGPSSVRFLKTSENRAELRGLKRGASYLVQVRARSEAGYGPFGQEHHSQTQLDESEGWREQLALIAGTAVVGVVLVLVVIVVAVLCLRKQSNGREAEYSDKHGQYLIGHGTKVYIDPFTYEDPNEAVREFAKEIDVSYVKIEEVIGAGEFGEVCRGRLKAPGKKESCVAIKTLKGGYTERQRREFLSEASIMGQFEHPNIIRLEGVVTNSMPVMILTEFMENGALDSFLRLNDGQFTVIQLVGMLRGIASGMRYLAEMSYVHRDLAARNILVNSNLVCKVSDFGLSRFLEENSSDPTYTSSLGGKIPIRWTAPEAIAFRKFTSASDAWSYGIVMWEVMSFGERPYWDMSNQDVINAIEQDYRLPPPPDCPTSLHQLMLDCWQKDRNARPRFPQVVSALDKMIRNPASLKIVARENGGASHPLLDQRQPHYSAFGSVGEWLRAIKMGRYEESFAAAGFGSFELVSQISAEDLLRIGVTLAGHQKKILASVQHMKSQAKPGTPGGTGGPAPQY
Conditions: at 0.1 µM.

The target of assay [15] is T4, Ephrin type-B receptor 4 (Homo sapiens). Conditions: at 1 µM.
Assay [16] has as its target Receptor tyrosine-protein kinase erbB-2 (Homo sapiens) (UniProt P04626). Conditions: at 0.1 µM.
The target is the same in assay [17]. The settings on record: at 1 µM.
The target in assay [18] is Receptor tyrosine-protein kinase erbB-4 (Homo sapiens) (UniProt Q15303). The settings on record: at 0.1 µM.
Chain of Receptor tyrosine-protein kinase erbB-4 (Homo sapiens) (Q15303 whole entry): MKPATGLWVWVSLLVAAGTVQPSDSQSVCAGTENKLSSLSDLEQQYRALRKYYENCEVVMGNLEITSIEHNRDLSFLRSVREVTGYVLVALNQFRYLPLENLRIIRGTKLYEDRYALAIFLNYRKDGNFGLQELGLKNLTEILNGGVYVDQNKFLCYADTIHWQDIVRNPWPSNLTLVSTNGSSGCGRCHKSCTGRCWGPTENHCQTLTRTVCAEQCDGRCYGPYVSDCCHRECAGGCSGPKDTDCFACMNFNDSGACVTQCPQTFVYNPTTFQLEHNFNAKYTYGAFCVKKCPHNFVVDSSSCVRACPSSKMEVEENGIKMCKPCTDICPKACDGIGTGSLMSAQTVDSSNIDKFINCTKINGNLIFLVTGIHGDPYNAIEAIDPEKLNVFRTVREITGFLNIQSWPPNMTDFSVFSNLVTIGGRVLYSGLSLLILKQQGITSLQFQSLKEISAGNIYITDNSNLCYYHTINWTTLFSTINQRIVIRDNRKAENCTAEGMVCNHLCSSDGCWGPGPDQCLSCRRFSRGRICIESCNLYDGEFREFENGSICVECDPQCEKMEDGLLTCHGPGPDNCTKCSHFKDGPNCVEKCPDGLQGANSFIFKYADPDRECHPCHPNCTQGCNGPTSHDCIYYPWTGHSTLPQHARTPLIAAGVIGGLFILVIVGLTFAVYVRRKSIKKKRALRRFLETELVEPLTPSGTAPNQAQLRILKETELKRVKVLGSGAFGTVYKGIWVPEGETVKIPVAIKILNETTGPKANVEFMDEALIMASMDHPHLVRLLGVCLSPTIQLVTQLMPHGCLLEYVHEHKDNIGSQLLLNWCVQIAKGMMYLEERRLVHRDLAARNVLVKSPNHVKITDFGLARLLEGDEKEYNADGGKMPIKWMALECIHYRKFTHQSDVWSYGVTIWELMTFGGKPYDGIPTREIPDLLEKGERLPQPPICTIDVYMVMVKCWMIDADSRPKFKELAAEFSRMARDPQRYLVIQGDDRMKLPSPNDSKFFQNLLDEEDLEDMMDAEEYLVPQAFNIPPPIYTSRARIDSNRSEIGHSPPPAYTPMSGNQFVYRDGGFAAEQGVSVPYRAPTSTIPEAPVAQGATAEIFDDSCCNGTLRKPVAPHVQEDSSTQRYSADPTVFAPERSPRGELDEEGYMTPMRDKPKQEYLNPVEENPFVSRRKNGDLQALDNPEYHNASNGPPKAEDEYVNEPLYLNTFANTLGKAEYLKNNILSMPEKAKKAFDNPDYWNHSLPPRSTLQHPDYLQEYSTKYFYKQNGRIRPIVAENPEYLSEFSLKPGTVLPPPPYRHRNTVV
The target is the same in assay [19]. The settings on record: at 1 µM.
Assay [20] addresses Tyrosine-protein kinase Fer (Homo sapiens) (UniProt P16591). The settings on record: at 0.1 µM.

Structures are written as SMILES.

As a reminder, the inhibition is the drop in the measured response relative to a control, in per cent.

Chain of Epidermal growth factor receptor (Homo sapiens), P00533 [T790M] (P00533 whole entry T790M): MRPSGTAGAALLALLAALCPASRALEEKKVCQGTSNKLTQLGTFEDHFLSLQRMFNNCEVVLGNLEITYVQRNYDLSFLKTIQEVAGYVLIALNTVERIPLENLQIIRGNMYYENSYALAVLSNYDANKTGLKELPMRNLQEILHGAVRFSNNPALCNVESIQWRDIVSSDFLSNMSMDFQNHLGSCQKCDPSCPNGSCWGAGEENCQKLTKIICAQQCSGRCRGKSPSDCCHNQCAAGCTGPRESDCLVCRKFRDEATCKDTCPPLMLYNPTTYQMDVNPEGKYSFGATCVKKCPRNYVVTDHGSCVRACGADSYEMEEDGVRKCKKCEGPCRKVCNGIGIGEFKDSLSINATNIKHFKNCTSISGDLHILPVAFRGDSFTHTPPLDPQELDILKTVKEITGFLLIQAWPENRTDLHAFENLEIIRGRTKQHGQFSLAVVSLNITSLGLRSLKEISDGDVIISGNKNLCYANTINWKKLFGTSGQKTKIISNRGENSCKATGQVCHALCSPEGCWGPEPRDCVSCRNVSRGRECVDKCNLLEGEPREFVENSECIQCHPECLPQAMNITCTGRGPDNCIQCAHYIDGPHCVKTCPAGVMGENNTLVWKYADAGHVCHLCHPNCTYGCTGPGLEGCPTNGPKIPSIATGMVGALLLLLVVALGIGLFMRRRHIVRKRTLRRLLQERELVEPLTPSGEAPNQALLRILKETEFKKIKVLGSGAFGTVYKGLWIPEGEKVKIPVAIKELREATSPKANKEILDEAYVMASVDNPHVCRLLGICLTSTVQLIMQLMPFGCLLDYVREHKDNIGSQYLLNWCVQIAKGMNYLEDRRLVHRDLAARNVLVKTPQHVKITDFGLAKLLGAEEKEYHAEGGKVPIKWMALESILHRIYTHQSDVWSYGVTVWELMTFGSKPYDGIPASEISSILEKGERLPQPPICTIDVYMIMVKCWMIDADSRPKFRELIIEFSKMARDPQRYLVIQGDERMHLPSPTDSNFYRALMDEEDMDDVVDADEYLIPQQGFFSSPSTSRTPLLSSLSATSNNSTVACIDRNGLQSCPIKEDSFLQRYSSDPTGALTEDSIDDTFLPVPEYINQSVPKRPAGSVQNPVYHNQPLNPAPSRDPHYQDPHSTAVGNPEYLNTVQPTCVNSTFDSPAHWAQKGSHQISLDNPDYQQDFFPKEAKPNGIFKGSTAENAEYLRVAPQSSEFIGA
Chain of Epidermal growth factor receptor (Homo sapiens), P00533 [L858R,T790M] (P00533 whole entry T790M/L858R, looked up): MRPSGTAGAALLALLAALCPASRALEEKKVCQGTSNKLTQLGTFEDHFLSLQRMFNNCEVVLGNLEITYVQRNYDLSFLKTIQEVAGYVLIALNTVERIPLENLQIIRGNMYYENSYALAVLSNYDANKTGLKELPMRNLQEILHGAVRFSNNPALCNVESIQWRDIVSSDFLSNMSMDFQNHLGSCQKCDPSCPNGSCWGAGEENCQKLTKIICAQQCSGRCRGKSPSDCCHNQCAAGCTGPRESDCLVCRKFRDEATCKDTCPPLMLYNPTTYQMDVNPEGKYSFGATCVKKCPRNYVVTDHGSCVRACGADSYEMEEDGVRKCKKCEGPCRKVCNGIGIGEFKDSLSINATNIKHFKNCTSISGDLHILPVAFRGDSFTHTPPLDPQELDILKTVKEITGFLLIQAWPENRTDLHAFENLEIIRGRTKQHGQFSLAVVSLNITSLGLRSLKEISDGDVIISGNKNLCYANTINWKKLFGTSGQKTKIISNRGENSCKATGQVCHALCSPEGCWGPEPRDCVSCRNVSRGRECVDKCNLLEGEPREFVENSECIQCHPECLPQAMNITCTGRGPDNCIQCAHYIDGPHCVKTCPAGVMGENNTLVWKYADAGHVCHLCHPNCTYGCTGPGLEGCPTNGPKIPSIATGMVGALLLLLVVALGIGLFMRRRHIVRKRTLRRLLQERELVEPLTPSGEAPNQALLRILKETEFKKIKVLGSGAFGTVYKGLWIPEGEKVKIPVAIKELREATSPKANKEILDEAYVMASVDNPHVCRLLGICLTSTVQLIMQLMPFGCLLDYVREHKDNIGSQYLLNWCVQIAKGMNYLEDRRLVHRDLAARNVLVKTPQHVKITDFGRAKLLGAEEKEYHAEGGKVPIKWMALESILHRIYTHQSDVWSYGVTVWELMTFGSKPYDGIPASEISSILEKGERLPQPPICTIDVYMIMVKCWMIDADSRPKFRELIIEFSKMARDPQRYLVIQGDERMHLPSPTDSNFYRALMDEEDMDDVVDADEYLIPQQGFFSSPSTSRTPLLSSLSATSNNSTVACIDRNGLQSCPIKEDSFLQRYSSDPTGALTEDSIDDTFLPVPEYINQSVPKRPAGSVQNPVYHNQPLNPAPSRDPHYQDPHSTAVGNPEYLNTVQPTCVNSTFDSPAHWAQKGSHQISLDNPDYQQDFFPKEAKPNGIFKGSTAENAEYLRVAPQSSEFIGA

With `COc1cc(Nc2ncc(-c3ccccc3)o2)cc(OC)c1OC`, the inhibition was 1.16% in assay [1]; -0.28% in assay [2]; -0.54% in [3]; -3.3% in [4]; -1.26% in assay [5]; -6.76% in assay [6]. Further, the inhibition in [7] was -5.8%; in assay [8], -7.25%; in assay [9], 1.47%; in assay [10], -1.44%; in assay [11], 5.83%; in [12] it was -5.87%. The inhibition is -2.19% in assay [13]; 1.05% in assay [14]; 3.25% in assay [15]; 0.87% in assay [16]; -1.74% in assay [17]; -4.19% in [18]. The inhibition in assay [19] is -2.66%; in assay [20] it was -1.48%.
Take `CCS(=O)(=O)c1ccc(OC)c(Nc2ncc(-c3cccc(-c4ccccc4F)c3)o2)c1`: the inhibition in [1] is 0.84%; in assay [2], 3.32%; in assay [3], 5.25%; in [4], -1.44%; in assay [5], -0.56%; in [6], -1.38%. Moreover, the inhibition in assay [7] came to 4.18%; in assay [8], 2.37%; in assay [9], 2.94%; in assay [10] it was 5.91%; in assay [11] it was 11.9%; in assay [12] it was 2.15%. For the same compound, the inhibition was 0.93% in [13]; 0.78% in assay [14]; 8.8% in assay [15]; -0.34% in assay [16]; 2.22% in [17]; 5.89% in assay [18]. The inhibition turned out to be 15.2% in [19] and 0.83% in [20].
As for `O=C1Nc2ccc(I)cc2C1=Cc1cc(Br)c(O)c(Br)c1`, the inhibition was 1.77% in assay [1]; -1.49% in [2]; -1.12% in [3]; 1.35% in assay [4]; 1.12% in assay [5]; 1.79% in assay [6]. Moreover, the inhibition in [7] stood at 4.64%; in assay [8], 7.31%; in assay [9] it was 9.77%; in [10], 5.47%; in assay [11], 6.84%; in assay [12], 0.93%. In addition, the inhibition in [13] came to 5.23%; in assay [14], 5.1%; in [15], 4.33%; in [16], 3.38%; in assay [17] it was 2.46%; in assay [18], 5.63%. Besides, the results for the inhibition in [19] and in [20] were 10.5% and -1.96%, respectively.
`COc1cc(Nc2ncc3c(C)nc(-c4cccc(Oc5ccccc5)c4)n3n2)cc(OC)c1OC`: the inhibition in assay [1] was -1.01%; in assay [2], 1.23%; in [3] it was -0.96%; in [4] it was 1.16%; in assay [5] it was -0.33%; in [6] it was 3.2%. Besides, the inhibition in [7] turned out to be 1.56%; in assay [8], 5.4%; in assay [9] it was 3.74%; in [10] it was 4.87%; in [11] it was 8.52%; in assay [12], 4.24%. Further, the inhibition is 1.21% in assay [13]; 2.59% in assay [14]; 2.97% in [15]; 1.99% in assay [16]; -3.48% in assay [17]; 7.04% in [18]. Also, the values for the inhibition in assay [19] and in [20] were 8.43% and 3.91%, respectively.

The values above are taken from ChEMBL document CHEMBL1961873, “Compounds: GSK PKIS; Assays: Nanosyn kinase panel” (2012).
